Screening data (PubChem BioAssay)
CHX counter = affects cycloheximide protein synthesis inhibition readout, counter-screen; cell reporter, cycloheximide protein synthesis inhibition counterscreen; max response, %; hit rate 12% among 300,000; AID 2314; in the data active = max response mostly above about 13%, no sharp cut-off; inactive = mostly below about 14%; also: read at 38.3 µM for the half of the compounds with a filed dose; 0% is about no effect
Pf growth 96h = P. falciparum growth inhibition at 96 hours; AID 504834; hit rate 6.9% among 320,000; Potency, µM (top dose mostly 28.7 µM), without a hit: top-dose activity change, negative = inhibition, usual class: inhibitors; P. falciparum luciferase reporter growth, 96 h; also: potency is read from the fitted curve at half-maximal effect; % is scaled to controls: 0 for no effect and ±100 for the full control effect
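Readout is luminescence from an integrated firefly luciferase in P. falciparum. Red cells, 2% hematocrit and 0.05% parasitemia final, were cultured with compound through two parasite generations (96 hours) at 37 C, 5% CO2.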
Pf growth 48h = inhibits P. falciparum growth in the first generation, 48 h; P. falciparum luciferase growth in erythrocytes, 48 h; Potency, µM (highest dose often 28.7 µM), without a hit: at the top dose activity change, negative = inhibition, usual class: inhibitors; hit rate 5.9% among 310,000; also: potency is read from the fitted curve at half-maximal effect; % is scaled to controls: 0 for no effect and ±100 for the full control effect
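First compound was added to culture medium, then infected red cells at 0.1% parasitemia and 2% hematocrit (final). After incubation at 37 C under 5% CO2, luciferase detection reagent was dispensed and light output recorded.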
Shiga toxin inh = blocks Shiga toxin action in Vero cells | Vero cells, Shiga toxin protein synthesis inhibition reporter | inhibition, % at 38.7 µM | hit rate 9.2% among 290,000 | AID 2315; in the data active = inhibition mostly above about 28%, no sharp cut-off; inactive = mostly below about 43%; also: 0% is about no effect
LmPK inhibitor = inhibitors of Leishmania mexicana pyruvate kinase. Q27686. purified LmPK, Kinase-Glo ATP luminescence, 1 h. Potency, µM (titrated, usually from 57.5 µM), for the others: top-dose activity change, negative = inhibition, hits mostly inhibitors. hit rate 0.37% among 290,000. AID 1721; also: potency is read from the fitted curve at half-maximal effect; % is scaled to controls: 0 for no effect and ±100 for the full control effect
Target sequence (Q27686 whole entry, looked up): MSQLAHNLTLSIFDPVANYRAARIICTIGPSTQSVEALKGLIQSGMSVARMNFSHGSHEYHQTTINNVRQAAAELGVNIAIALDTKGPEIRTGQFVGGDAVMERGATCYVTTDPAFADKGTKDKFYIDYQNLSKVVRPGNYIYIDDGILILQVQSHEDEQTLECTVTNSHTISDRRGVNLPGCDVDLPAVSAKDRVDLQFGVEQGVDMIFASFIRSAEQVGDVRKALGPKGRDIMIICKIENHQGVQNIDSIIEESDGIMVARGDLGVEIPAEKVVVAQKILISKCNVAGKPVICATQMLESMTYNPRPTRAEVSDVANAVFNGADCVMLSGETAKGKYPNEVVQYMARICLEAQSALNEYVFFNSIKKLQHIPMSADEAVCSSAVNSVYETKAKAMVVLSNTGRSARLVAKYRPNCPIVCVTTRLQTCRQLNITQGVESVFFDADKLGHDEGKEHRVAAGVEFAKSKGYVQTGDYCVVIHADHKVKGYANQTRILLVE
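Kinase-Glo luminescence read after 1 h RT reaction of 0.1 nM LmPK with 0.5 mM PEP and 0.1 mM ADP. Activity scaled between uninhibited and enzyme-free controls.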
The depositor's hits bear a star; i = inactive; ? = inconclusive; . = no result given. Rows were chosen to be rich in hits. Some 22% of all compounds tested hit in one or more screens of this group. Unless noted, calls follow the shape of the dose curve; as a rule, active = well fitted inhibition curve with a large enough effect; inconclusive = small, poorly fitted or top-dose-only effect, or another doubt; inactive = no such curve, though single readings can be large or run the other way.

SMILES | CHX counter | Pf growth 96h | Pf growth 48h | Shiga toxin inh | LmPK inhibitor
COc1cc(O)cc2cc3c(c(O)c12)C(=O)CC(C)(O)O3 (configuration not stated) | 35* | 41% | ? | 37* | -4%
CC(C)CCN1CCN(Cc2cccc(C(F)(F)F)c2)CC1CCO (configuration not stated) | 0 | 1% | ? | -15 | 1%
COc1ccccc1/C=N/NC(=O)c1csc(C)c1C | 15* | 33% | 55% | 39* | -1%
O=S(=O)(c1ccc(-c2cn3ccccc3n2)cc1)N1CCOCC1 | 7 | 16% | . | -11 | 3%
O=[N+]([O-])c1cccc(-c2ccn[nH]2)c1 | 10 | 42% | 66% | 12 | 8%
O=C(NCC1CCCO1)c1sc(=S)n2c1[nH]c(=O)c1ccc(C(=O)N3CCCCC3)cc12 (configuration not stated) | 0 | ? | 10µM* | -21 | 20µM*
CCOc1ccccc1C(=O)Oc1ccc2ccc(=O)oc2c1 | -1 | ? | 20% | -10 | -14%
Cc1ccc2c(c1)nnn2C1CCN(CC(=O)Nc2ccccc2N2CCOCC2)CC1 | -2 | 37% | 2.1µM* | -5 | -1%
O=C(CC1C(=O)N(c2ccccc2)C(=S)N1c1ccccc1)c1ccc(Br)cc1 (configuration not stated) | 0 | -20% | 6% | 13 | 6%
Cc1csc2cc(-c3cccc([N+](=O)[O-])c3)c(-c3cccc([N+](=O)[O-])c3)c[n+]12 | -2 | 0.47µM* | 1µM* | 6 | 2%
C#CCOCCOCCOCCNc1nc(N2CCN(C(=O)CCCCCCCCCCNC(=O)Cn3cc(C[C@@H](C)O)nn3)CC2)nc(N2CCN(C(=O)CCCCCCCCCCNC(=O)Cn3cc(C[C@@H](C)O)nn3)CC2)n1 | . | 0.083µM* | 0.13µM* | . | .
COc1ccc(NC(=O)c2cc(S(=O)(=O)Nc3ccc(OC)cc3)cs2)cc1 | 7 | -5% | ? | 15 | 5%
O=C(NN=C1CCCCCCC1)C(=O)NC1CCCCC1 | 0 | ? | 28% | -19 | 2%
COc1cccc(-c2nn3c(-c4ccccn4)nnc3s2)c1 | 15* | 59% | . | 42 | 2%
O=C(NCCc1ccc(O)c(O)c1)C1COc2ccccc2O1 (configuration not stated) | 20 | -68% | ? | 16 | 3%
CC12CCC(C(=O)Nc3nc4ccc(Br)cc4s3)(OC1=O)C2(C)C (configuration not stated) | 33* | ? | 22% | 94* | -1%
C=CCN(CC=C)Cc1c[nH]c2ccccc12 | 1 | ? | ? | 24 | 4%
c1ccc(Nc2ccnc(Nc3ccccc3)n2)cc1 | 53* | -7% | -18% | 100* | -2%
CC(=O)/C(=C\N(C)C)Sc1ccc(Cl)cc1 | 7 | ? | ? | -13 | 0%
Cc1ccc(S(=O)(=O)Nc2cc(C(=O)NCCN3CCCC3)ccc2N2CCCCC2)cc1 | -4 | . | 12µM* | -17 | 1%
CCOC(=O)c1c(NC(=O)CSc2nnc(-c3c[nH]c4ccccc34)n2CCOC)sc2c1CCCC2 | -2 | 9.3µM* | 7.4µM* | 2 | -2%
CCOc1ccc(CN2CCN(Cc3cccc4nonc34)CC2CCO)cc1 (configuration not stated) | -2 | 15µM* | 17% | -7 | 0%
COc1ccc(N(Cc2ccccc2)S(=O)(=O)c2cccc(C(=O)NC3=NCCS3)c2)cc1 | -4 | ? | 3% | -2 | -4%
Cc1ccc(C)c(NC(=O)c2ccc(S(=O)(=O)C(F)F)cc2)c1 | 5 | -7% | 10% | 23 | -8%
CCC(=O)c1ccc(N2CCCCC2)c(F)c1 | -5 | 8.3µM* | 1% | 9 | -2%
SMILES | CHX counter | Pf growth 96h | Pf growth 48h | Shiga toxin inh | LmPK inhibitor
CNC(C(=O)c1ccccc1)C(OC)c1ccc(C)cc1 (configuration not stated) | 11* | 47% | 38% | 44* | 2%
CCC(C)[C@H](NC(=O)N1CCCC1)C(=O)O (some centres not stated) | 1 | 6.6µM* | . | -9 | 12%
O=C(CSc1ccsc1[N+](=O)[O-])NCCc1ccc(Cl)cc1 | -1 | 13% | 4% | -1 | -3%
Cc1ccc(OCCC(=O)Nc2ccc(C)c(F)c2)cc1 | 9 | -7% | 15% | 6 | -5%
N=C1C(c2ccccc2)=C(O)CN1c1cccc(S(N)(=O)=O)c1 | 1 | 26% | 23% | -10 | 0%
COc1ccc2nc(NC(=O)CCN3C(=S)NC(C)(C)CC3C)sc2c1 (configuration not stated) | 10 | 0% | 19% | -2 | 5%
COc1ccc(CC(=O)N/N=C\c2cc(Br)c(O)c(Br)c2)cc1 | -4 | ? | 7% | -7 | -8%
COc1ccc(-c2nn(CCC#N)cc2C(=O)NCc2ccccc2)cc1OC | -3 | 12µM* | 232% | -4 | 9%
O=C1Nc2cc(Cl)cnc2N2CCCC12 (configuration not stated) | -2 | 4.1µM* | -25% | -15 | -10%
COc1ccc(CCN(C)CC(O)COc2c(C)ccc(C)c2C)cc1OC (configuration not stated) | 2 | ? | 15µM* | 7 | 1%
O=C(N/N=C/c1sc(=O)n(Cc2ccc(Br)cc2)c1Cl)c1ccco1 | 22* | 2.6µM* | 3.7µM* | 3 | 13%
Nn1cc(-c2ccccc2)nc1SCC(=O)N1CCN(S(=O)(=O)c2ccccc2)CC1 | 9 | -7% | ? | 6 | -4%
O=C1CCCN1CCC(=O)N1CCCC(Nc2ccc(F)c(F)c2)C1 (configuration not stated) | 13 | ? | -4% | 33* | -6%
COc1ccc(N=Nc2c(C)n[nH]c2C)cc1 | 29* | 52% | 53% | 119* | -2%
C/C(CC(=O)NC1CCCCC1)=N\NC(=O)c1ccccc1C | 14 | ? | 28% | 63* | 0%
CCCCc1ccc(-c2ccc(Br)cc2)nc1 | 35* | ? | i | 86* | -11%
CCS(=O)(=O)N1Cc2ccccc2CC1C(=O)Nc1ccccc1OC (configuration not stated) | 9 | ? | ? | 12 | 0%
O=C(Nc1nnc(C2CC2)s1)c1cc([N+](=O)[O-])ccc1N1CCCCC1 | -2 | ? | -25% | -6 | 0%
CCCN(C(=O)c1cccc(S(=O)(=O)N2CCN(C)CC2)c1)c1c(N)n(Cc2ccccc2)c(=O)[nH]c1=O | . | 5% | ? | . | .
COc1ccc(S(=O)(=O)N2CCCCCC2)cc1C(=O)NCc1ccc(C)cc1 | . | 12µM* | 15µM* | . | .
CC(C)Cn1c(N)c(C(=O)COC(=O)C2CC(=O)N(c3ccc4c(c3)OCCO4)C2)c(=O)n(C)c1=O (configuration not stated) | . | 20% | ? | . | .
O=C(OCC(=O)N1CCCC1)c1ccc(OC(F)(F)F)cc1 | 22* | 56% | 41% | 70 | 9%
CCOC(=O)Cc1csc(NC(=O)c2cccc(OC)c2)n1 | 12* | 13% | 10% | 20 | -6%
CSc1cccc(N2C(=O)C3CCCN3C2=S)c1 (configuration not stated) | 1 | -2% | ? | -9 | -9%
